The source of these data is the supplement of paper PMC13380429.

In the assay the test system is Vero E6 infected with SARS-CoV-2. The assay is described as follows: inhibition of SARS-CoV-2 cytopathic effect; higher = more antiviral protection, active = above 15. The conditions noted are these: 48 h.

Values without a mark were called inactive.

On to `Cc1cc(OCc2nnc(SC3CCCC3)n2-c2cccnc2)ccc1-c1ccc(S(C)(=O)=O)cc1`, for which the “inhibition of SARS-CoV-2 cytopathic effect” value (from here on “inhibition”) is -0.48% (1 nM); 0.31% (8.33 nM); 1.82% (100 nM); 5.04% (833.33 nM); -19.7% (10000 nM).
For `O=C(c1cccc(Br)c1)N1CCC(N2CCCC2)CC1`, in that order: -0.38%, 1.79%, -0.46%, 2.16% and -0.32%.
`CCOC(=O)c1ccc(O)cc1` [ethyl-paraben]: the “inhibition” value was 0.82% (1 nM); 3.38% (8.33 nM); -1.2% (100 nM); 0.24% (833.33 nM); -1.28% (10000 nM).
In the case of `O=C(O)CCCc1ccc(N(CCCl)CCCl)cc1` [chlorambucil], the “inhibition” value is, setting by setting: (1 nM) -0.23%; (8.33 nM) 0.88%; (100 nM) -0.7%; (833.33 nM) -1.67%; (10000 nM) -0.16%.
Take `COc1cc2c(NC3CCN(C(C)C)CC3)nc(N3CCC(F)(F)CC3)nc2cc1OCCCN1CCCC1`: the “inhibition” value (1 nM) is -0.61%; the “inhibition” value (8.33 nM) was 0.14%; the “inhibition” value (100 nM) was 3.08%; the “inhibition” value (833.33 nM) was 0.9%; the “inhibition” value (10000 nM) is 68.5% (active).
On the same counts, the results for `O=C(O)c1ccc(O)c2ncccc12` are 0.11%, 1.32%, 1.3%, 3.02% and 1.28%.
For `C1CCC(/N=C(\NC23CC4CC(CC(C4)C2)C3)N2CCOCC2)CC1`, in that order: 7.27%, 1.31%, 1.69%, 4.84% and -3.64%.
`COc1cc(Nc2nc3ccccc3nc2NS(=O)(=O)c2ccc(NC(=O)c3ccc(C)c(OC)c3)cc2)cc(OC)c1`: the “inhibition” value by setting is: (1 nM) 1.14%; (8.33 nM) 4.37%; (100 nM) 1.01%; (833.33 nM) -1.67%; (10000 nM) 0.57%.
For `CN(C)[C@@H](CCOc1cccc2ccccc12)c1ccccc1` [dapoxetine], in that order: 1.42%, 3.51%, 1.54%, 0.31% and 1.17%.
Regarding `CCO[C@H]1O[C@@H]2O[C@@]3(C)CC[C@H]4[C@H](C)CC[C@@H]([C@H]1C)[C@@]24OO3` [artemotil], the “inhibition” value was -0.58% (1 nM); -2.88% (8.33 nM); 1.56% (100 nM); 0.29% (833.33 nM); 1.11% (10000 nM).
In the case of `Oc1cc(O)cc(O)c1` [phloroglucin], the “inhibition” value is 3.42% (1 nM); 1.38% (8.33 nM); 2.28% (100 nM); 2.17% (833.33 nM); -2.03% (10000 nM).
For the compound `Cc1ccc(-c2n[nH]c3c2C(c2cccc(O)c2)N(c2ccc(C(=O)O)cc2)C3=O)cc1` (stereo not given), the “inhibition” value is -0.75% (1 nM); -0.46% (8.33 nM); 3.03% (100 nM); 3.6% (833.33 nM); 5.17% (10000 nM).
Consider `CO[C@@H](C)Cn1c(=O)n(C)c2cnc3ccc(-c4cncc(C(C)(C)O)c4)cc3c21`, for which the “inhibition” value runs as follows: (1 nM) 0.62%; (8.33 nM) 2.32%; (100 nM) -0.9%; (833.33 nM) -3.02%; (10000 nM) -17.6%.
Regarding `C[C@@H]1NC(C)(C)CO[C@@]1(O)c1cccc(Cl)c1` [radafaxine], the “inhibition” value was -2.6% (1 nM); 3.35% (8.33 nM); 6.44% (100 nM); 7.12% (833.33 nM); -0.21% (10000 nM).
`CCN(CC)CCOC(=O)c1cc(Cl)c(N)cc1OC`: the “inhibition” value (1 nM) is 3.29%; the “inhibition” value (8.33 nM) is 3.49%; the “inhibition” value (100 nM) is 1.89%; the “inhibition” value (833.33 nM) was -0.08%; the “inhibition” value (10000 nM) is -0.47%.
For `CCN1C[C@]2(COC(=O)c3ccccc3N3C(=O)C[C@H](C)C3=O)CC[C@H](OC)[C@@]34[C@@H]5C[C@H]6[C@H](OC)[C@@H]5[C@](O)(C[C@@H]6OC)[C@](O)([C@@H](OC)[C@H]23)[C@@H]14` [methyllycaconitine], in that order: -1.85%, -0.91%, 0.85%, 0.06% and -1.4%.
In the case of `Cc1ccc([N+](=O)[O-])cc1O` [2-methyl-5-nitrophenol], the “inhibition” value by setting is: (1 nM) -2.8%; (8.33 nM) -2.93%; (100 nM) -4.49%; (833.33 nM) -3.09%; (10000 nM) -2.25%.
In the case of `C[C@H](CCC(=O)O)[C@H]1CC[C@H]2[C@@H]3CC[C@@H]4C[C@H](O)CC[C@]4(C)[C@H]3CC[C@]12C` [lithocholic-acid], the “inhibition” value (1 nM) was -0.57%; the “inhibition” value (8.33 nM) was 0.93%; the “inhibition” value (100 nM) is -0.13%; the “inhibition” value (833.33 nM) was 0.9%; the “inhibition” value (10000 nM) is -0.77%.
On the same counts, the results for `CSc1ccc2c(c1)[C@H](N1CCN(C)CC1)Cc1ccccc1S2` (racemic) [metitepine] are 0.91%, 0.58%, -0.78%, -2.3% and 16.2% (active).
`COc1ccc2ccc(=O)oc2c1CC=C(C)C` [osthol]: the “inhibition” value is 2.39% (1 nM); 6.22% (8.33 nM); 1.91% (100 nM); 3.87% (833.33 nM); 2.49% (10000 nM).
With `C[C@]12CCC(=O)C=C1CC[C@@H]1[C@@H]2CC[C@@]2(C)[C@H]1CC[C@]2(O)C(=O)CO` [cortodoxone], the “inhibition” value was -0.53% (1 nM); -0.71% (8.33 nM); 1.21% (100 nM); 0.07% (833.33 nM); -1.41% (10000 nM).
